Compound activity: PubChem, Broad Institute
This is one part of a sample in which hits are shown more often than they occur.
BL2 CD40 inh: CD40 pathway inhibition in BL2 cells. BL2 NF-kB luciferase reporter, CD40L-induced, 4 h. inhibition, % at 10 µM. 0.94% of 83,000 active;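 active = mean inhibition of at least 50% with a set share of replicates also reaching that level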;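 note: 0% = neutral control wells and 100% = IKK inhibitor VII at 50 µM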
Starred values were filed as active, the others as inactive; ! = not confirmed by another sample; [ ] = remark or other dose.

SMILES	BL2 CD40 inh
Cn1c(=O)c2[nH]c(SCCN3CCCCC3)nc2n(C)c1=S	7
C/C=C/c1ccccc1[C@@H]1[C@@H](CO)N(C(=O)c2cccnc2)[C@H]1C#N	-12[25 µM]
C[C@@H]1CN([C@H](C)CO)C(=O)c2cc(NC(=O)Nc3cccc4ccccc34)ccc2O[C@@H](C)CCCCO[C@@H]1CN(C)Cc1ccc(C(F)(F)F)cc1	32[25 µM]
CCCNC(=O)N1[C@H](CO)[C@H](c2ccc(-c3cccc(OC)c3)cc2)[C@@H]1C#N	68*[25 µM]
N#C[C@H]1[C@H](c2ccc(C#CC3CCCCC3)cc2)[C@H](CO)N1C(=O)Cc1ccccn1	7
COc1ccc(C(=O)/C=C/C(=O)N(CC(=O)NC2CCCCC2)Cc2ccccc2)c(O)c1	105*
O=C(COC(=O)c1ccccc1[N+](=O)[O-])NC(=O)c1ccccc1	-41
Nc1nc(=O)c2ccccc2s1	51*
Cc1ccccc1S(=O)(=O)N(C)C[C@@H]1OCc2ccccc2-c2ccccc2C(=O)N([C@@H](C)CO)C[C@@H]1C	1
O=C(Nc1ccc(NC(=O)c2cccs2)cc1)c1ccc2c(c1)OCCO2	3
COCc1cc(=O)[nH]c(Nc2nc3ccccc3o2)n1	17
C[C@@H]1CN([C@@H](C)CO)C(=O)c2c(c3ccccc3n2C)-c2ccccc2CO[C@H]1CN(C)C(=O)Nc1cccc(Cl)c1Cl	41[25 µM]
CC(C)[C@@H](C)NC(=O)N(C)C[C@@H]1OCc2ccccc2-c2c(n(C)c3ccccc23)C(=O)N([C@H](C)CO)C[C@H]1C	0
CO[C@@H]1CN(C)C(=O)c2ccc(NC(=O)C3CCOCC3)cc2OC[C@@H](C)N(C(=O)C2CCOCC2)C[C@H]1C	-1
CCCNC(=O)N1[C@H](CO)[C@H](c2ccc(/C=C/c3ccccc3)cc2)[C@@H]1C#N	66*[25 µM]
CC1(C)C2CCC1(C)C(OCC[N+](C)(C)CC(=O)OC1CCCCC1)C2 (stereo not drawn)	57*
O=S(=O)(c1ccc(F)cc1)N1CC[C@@H]2[C@H](CO)Nc3ccc(C#CC4CC4)cc3[C@@H]21	1
CO[C@@H]1CN(C)C(=O)c2cc(NC(=O)Cc3ccccc3)ccc2OC[C@H](C)N(C(=O)c2ccccc2F)C[C@@H]1C	0[25 µM]
O=C(CN1CCOCC1)N1CCCCN2[C@@H](CO)[C@@H](c3ccc(/C=C/c4ccccc4)cc3)[C@@H]2C1	-8[25 µM]
c1ccc(OCCNc2ccn3nc(-c4ccccc4)cc3n2)cc1	-62
O=C(c1cccnc1)N1CC[C@@H]2[C@H](CO)Nc3ccc(-c4cccc(F)c4)cc3[C@@H]21	-39[25 µM]
CC(=O)OCC(=O)C1(O)CCC2C3CCC4=CC(=O)CCC4(C)C3(Cl)C(O)CC21C (stereo not drawn)	62*
C[C@H]1CC=CC[C@@H](c2ccccc2)NC(=O)[C@H](C)N(C)C(=O)c2ccccc2O1 (mixture of isomers)	6[25 µM]
COCC(=O)N(C[C@H]1N[C@@H](CO)[C@@H]1c1ccc(C2=CCCC2)cc1)C(C)C	0
c1ccc(-c2nnc(-c3ccccn3)nn2)nc1	49*
SMILES	BL2 CD40 inh
CCc1cnc(N2[C@H](CO)[C@@H](c3ccc(C#CC(C)C)cc3)[C@@H]2C#N)s1	-5[25 µM]
O=C(C1CCC1)N1CC[C@@H]2[C@H](CO)Nc3ccc(Br)cc3[C@@H]21	-26
Cc1noc(C)c1S(=O)(=O)Nc1ccc2c(c1)C(=O)N([C@H](C)CO)C[C@@H](C)[C@H](CN(C)Cc1ccc(C(F)(F)F)cc1)O2	-12
CC(C)NC(=O)N1C2CN(Cc3ccc(F)cc3)CC1C2c1ccc(Br)cc1 (stereo not drawn)	0
COc1ccc(-c2ccc3c(c2)[C@@H]2[C@@H](CCN2C(=O)c2cccc(F)c2)[C@H](CO)N3C)cc1	-6[25 µM]
C[C@H]1CN([C@@H](C)CO)C(=O)c2ccccc2-c2ccccc2CO[C@@H]1CN(C)C(=O)Oc1ccccc1	-13
CC(C)NC(=O)Nc1ccc2c(c1)C(=O)N([C@H](C)CO)C[C@@H](C)[C@@H](CN(C)C(=O)Nc1ccccc1)OCCCC[C@@H](C)O2	-5
C[C@@H]1CN([C@@H](C)CO)C(=O)c2cccc(NC(=O)Nc3ccc(F)cc3)c2O[C@@H]1CN(C)S(=O)(=O)c1ccc(Cl)cc1	10[25 µM]
CC(C)NC(=O)N1C[C@@H]2C(c3ccccc3)[C@H](C1)N2Cc1ccc(F)cc1 (stereo partly drawn)	-5
COc1ccc2c3c([nH]c2c1)[C@H](CO)N(C(=O)Nc1c(C)noc1C)CC31CCN(CC2CCCC2)CC1	4
c1coc(-c2nnc(-c3ccc4c(c3)OCO4)o2)c1	-46
Cc1ccc(-c2cc(C(=O)N3CCCC(C(F)(F)F)C3)c3ccccc3n2)o1 (stereo not drawn)	105*
C[C@@H]1CN([C@H](C)CO)C(=O)c2c(c3ccccc3n2C)-c2ccccc2CO[C@@H]1CN(C)C(=O)Nc1ccccc1C(F)(F)F	34[25 µM]
COc1ccc2c3c([nH]c2c1)[C@H](CO)N(C(=O)Nc1ccc(F)cc1)CC31CN(C(=O)c2ccccn2)C1	-24[25 µM]
Cc1ccccc1-c1ccc(C2[C@@H]3CN(C(=O)Nc4cccc(F)c4)C[C@H]2N3)cc1 (stereo partly drawn)	62*[25 µM]
CCSc1nc2ccc(C)cc2cc1C#N	-10
C[C@@H]1CN([C@H](C)CO)C(=O)c2c(c3ccccc3n2C)-c2ccccc2CO[C@H]1CN(C)S(=O)(=O)c1ccc([N+](=O)[O-])cc1	37[25 µM]
CC(C)NC(=O)Nc1cccc2c1O[C@@H](CN(C)C)[C@@H](C)CN(C)C2=O	-3
CC(C)n1cnc2c(NCc3ccccc3O)nc(NCCCO)nc21	-2[25 µM]
CC(=O)NCc1nnc2c3ccccc3c(-c3ccccc3)nn12	16
